In PubChem BioAssay one finds inhibition of aggregation and nuclei count data, which are given here for 40 compounds.

Active and inactive are the calls of the source.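 Rule for the calls: active = visual image review flags a hit and inhibition of aggregation exceeds 20%; inconclusive = visual hit but inhibition at or below 20%; inactive = no hit on visual image review.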

A short description of this experiment: inhibitors of mutant huntingtin aggregation, primary screen, imaging, exon1htt(103Q)mCFP cells, high-content imaging (AID 483).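 For nuclei count: percent of the per-plate median nuclei count of sample wells.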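 Note: compound exposure lasted 3 days before fixation.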 The note with it: exon1htt(103Q)mCFP cell line, aggregate imaging, at 2 µM; inhibition of aggregation: stronger effect = higher value; nuclei count: measured here: cell count, toxicity.
For the compound `Cc1ccc(N(C(C)C(=O)Nc2ccc(S(=O)(=O)N3CCOCC3)cc2)S(C)(=O)=O)cc1` (stereo not given), the inhibition of aggregation is 23.8% (inactive) and the nuclei count was 68.3%.

As for `c1ccc(N2CCN(Cc3cn4cccnc4n3)CC2)cc1`, the inhibition of aggregation was -18.4% (inactive) and the nuclei count is 107%.

As to `Oc1ccc(N2CCN(C(c3ccncc3)c3nnnn3C3CCCC3)CC2)cc1` (stereo not given), the inhibition of aggregation is -5.2% (inactive) and the nuclei count was 101%.

In the case of `COC(=O)[C@H](C)NC(=O)Nc1cccc(C(F)(F)F)c1`, the inhibition of aggregation was 29.8% (inactive) and the nuclei count was determined as 85.5%.

Regarding `CCCCNC(=O)c1nc2ncc(Br)cn2n1`, the nuclei count turned out to be 109% and the inhibition of aggregation is -12.4% (inactive).

`CCN1CCN(C(c2cccs2)C(C)NC(=O)c2ccccc2)CC1` (stereo not given): the inhibition of aggregation was -7.7% (inactive) and the nuclei count came out at 102%.

As to `COc1ccc(C2C(C#N)=C(N)Oc3cc4c(cc32)OCO4)cc1` (stereo not given), the nuclei count amounted to 105% and the inhibition of aggregation was 4.7% (inactive).

As to `CCn1c(=O)c(C(=O)NCc2ccc(OC)cc2)c(O)c2ccccc21`, the nuclei count stood at 101% and the inhibition of aggregation was 0.6% (inactive).

For the compound `CCOC(=O)c1ccccc1NC(=O)c1ccc2c(=O)n3c(nc2c1)CCCCC3`, the inhibition of aggregation is 9.6% (inactive) and the nuclei count was 114%.

With `CN(CCc1ccccn1)c1ncnc2[nH]ncc12`, the nuclei count amounted to 71.8% and the inhibition of aggregation was -1.4% (inactive).

For the compound `CN(C(=O)c1cc2sccc2n1C)C1CCCCC1`, the inhibition of aggregation was 5.1% (inactive) and the nuclei count is 80.1%.

Regarding `COc1ccc(-n2c(SCC(=O)N3CCCCC3C)nnc2-c2cccnc2)cc1` (stereo not given), the inhibition of aggregation was 24.3% (inactive) and the nuclei count turned out to be 93.6%.

As for `CCn1nnc(NC(=O)c2ccccc2Br)n1`, the nuclei count was found to be 66% and the inhibition of aggregation was 6.4% (inactive).

Regarding `CC(=O)N1CCN(c2ccc(S(=O)(=O)N3CCCCC3)cn2)CC1`, the nuclei count came out at 101% and the inhibition of aggregation is 4.2% (inactive).

As for `CC1CCN(C(=O)CSCC(=O)Nc2nc(-c3cccs3)cs2)CC1`, the inhibition of aggregation is 17.8% (inactive) and the nuclei count turned out to be 94.3%.

For the compound `Cn1cnc2c1c(=O)n(Cc1cccc(Br)c1)c(=O)n2C`, the nuclei count stood at 113% and the inhibition of aggregation was 9.8% (inactive).

With `O=C(NC1CCCCC1)C1CCCN1C(=O)NCc1ccccc1` (stereo not given), the inhibition of aggregation is 7.5% (inactive) and the nuclei count is 106%.

Take `CCOC(=O)c1ccc(NC(=O)COc2ccc(-n3cnnn3)cc2)cc1`: the nuclei count was 60.6% and the inhibition of aggregation was -2.9% (inactive).

For the compound `Cc1cc(C)c2c(=O)n(CC(=O)NCCCN3CCOCC3)sc2n1`, the nuclei count amounted to 118% and the inhibition of aggregation is 1.1% (inactive).

For the compound `Cc1cccc2sc(NC(=O)CN(C)S(=O)(=O)c3cccs3)nc12`, the nuclei count was 114% and the inhibition of aggregation is -7% (inactive).

As to `CCCc1nc(NCc2ccncc2)c2nnn(Cc3ccccc3F)c2n1`, the inhibition of aggregation was -40.7% (inactive) and the nuclei count was 116%.

As for `O=S1(=O)CCC(NS(=O)(=O)/C=C/c2ccccc2)C1` (stereo not given), the nuclei count turned out to be 119% and the inhibition of aggregation is 2% (inactive).

For `O=C(NCC1CCCO1)C1CCCN(S(=O)(=O)c2cccc3nsnc23)C1` (stereo not given), the inhibition of aggregation was 30.3% (inactive) and the nuclei count was found to be 122%.

In the case of `COc1ccccc1NC(=O)N(C1CCCC1)C1CCN(C(C)=O)CC1`, the nuclei count was found to be 98% and the inhibition of aggregation was -7% (inactive).

Turning to `O=C1NC(Cc2c[nH]c3ccccc23)C(=O)N1CCOc1ccccc1` (stereo not given), the inhibition of aggregation was 3.1% (inactive) and the nuclei count worked out at 120%.

In the case of `COC(=O)C(C)Sc1nnc2n(-c3cccc(C)c3)c(=O)c3c4c(sc3n12)CCCC4` (stereo not given), the inhibition of aggregation was 7.6% (inactive) and the nuclei count worked out at 101%.

On to `COc1ccc2[nH]c(=O)c(CN(CC3CCCO3)C(=O)Nc3ccc(F)cc3)cc2c1` (stereo not given), for which the nuclei count turned out to be 95.3% and the inhibition of aggregation was 12.1% (inactive).

Turning to `Cc1nc2ccccc2c2oc(C(=O)NCC3COc4ccccc4O3)cc12` (stereo not given), the inhibition of aggregation is -11.9% (inactive) and the nuclei count came out at 91.7%.

With `CCN(Cc1cc2ccccc2[nH]c1=O)S(=O)(=O)c1ccccc1`, the inhibition of aggregation was 9.9% (inactive) and the nuclei count was found to be 104%.

Consider `CC(=O)NC(=O)NC1CSCC1OC(C)=O` (stereo not given), for which the inhibition of aggregation is 23.1% (inactive) and the nuclei count was determined as 99%.

As for `COc1ccc(S(=O)(=O)NCC(c2cccnc2)N2CCN(c3ccc(F)cc3)CC2)cc1C` (stereo not given), the inhibition of aggregation is -4.9% (inactive) and the nuclei count turned out to be 56.8%.

Turning to `COCCn1c(CN2CCN(c3cccc(Cl)c3)CC2)nc2c1c(=O)n(C)c(=O)n2C`, the nuclei count was 99.5% and the inhibition of aggregation was 5.4% (inactive).

As for `CC1(C)CC(CCNC(=O)c2ccco2)CC(C)(C)N1`, the inhibition of aggregation was 1.2% (inactive) and the nuclei count stood at 86.4%.

Take `O=C1c2ccccc2C(=O)N1C/C=C/c1ccccc1`: the nuclei count stood at 98.3% and the inhibition of aggregation is -5.9% (inactive).

For the compound `CCn1c(SCc2cccc(C(F)(F)F)c2)nnc1-c1ccco1`, the nuclei count came out at 94.1% and the inhibition of aggregation was 4.5% (inactive).

As to `c1ccc(-c2nnc(CSc3nncs3)o2)cc1`, the nuclei count was 110% and the inhibition of aggregation is -19% (inactive).

On to `Cc1ccc(C)c(N2CCN(S(=O)(=O)c3ccc4c(c3)OCCO4)CC2)c1`, for which the inhibition of aggregation is -13.4% (inactive) and the nuclei count was found to be 134%.

Consider `CCOc1cccc(-n2nnnc2-c2ccc(OC)cc2)c1`, for which the nuclei count came to 3.6% and the inhibition of aggregation was -34.6% (inactive).

On to `CCOC(=O)C1CCCN(C(=O)c2ccc(CS(=O)(=O)c3ccc(Br)cc3)o2)C1` (stereo not given), for which the inhibition of aggregation is -0.5% (inactive) and the nuclei count stood at 108%.

Take `C=CCSC1=C(C#N)C(c2ccccc2Cl)CC(=O)N1` (stereo not given): the nuclei count turned out to be 74.3% and the inhibition of aggregation is 28.2% (inactive).
